# Reference: publication PMC9838217, “Structure of SALL4 zinc finger domain reveals link between AT-rich DNA binding and Okihiro syndrome”
# Residue numbers refer to the chain shown, from its start.
# Columns and labels:
# [1] = biological target: T1, SALL4 ZFC4 R900W (HT-SELEX) (Mus musculus, UniProt Q8BX22 870-940, R900W); assay: HT-SELEX; high values mean tight binding; conditions: protein: recombinant; vector His6-GST; dsDNA, one strand shown
# T1 sequence: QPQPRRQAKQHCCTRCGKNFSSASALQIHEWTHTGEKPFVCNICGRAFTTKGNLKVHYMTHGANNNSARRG
# Outline: (§1)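 Binding signal is expressed as fold change in each canonical k-mer's read fraction over the initial random library. To obtain it, 1 µg of purified recombinant mouse SALL4 zinc finger cluster 4 (residues 870–940) was incubated for 10 min at room temperature with library DNA (1.5 µg first cycle, 200 ng later cycles) in 100 µl of 10 mM Tris–HCl pH 7.5, 50 mM NaCl, poly(dI-dC) and DTT. Ni2+ bead-captured complexes went through washing, PCR amplification and reselection for up to 6 cycles, in triplicate, before MiSeq sequencing and scanning for 6-mers.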
# [2] = biological target: T2, SALL4 ZFC4 G921D (HT-SELEX) (Mus musculus, UniProt Q8BX22 870-940, G921D); assay: HT-SELEX; high values mean tight binding; conditions: protein: recombinant; vector His6-GST; dsDNA, one strand shown
# T2 sequence: T1 sequence with W31R, G52D
# Outline: as §1
Sequence,binding signal [1],binding signal [2]
AGGGCC,0.158 ± 0.0102 fold-change vs cycle 0,0.28 ± 0.0679 fold-change vs cycle 0
CCAGGC,0.174 ± 0.0159 fold-change vs cycle 0,0.302 ± 0.0679 fold-change vs cycle 0
GAACGC,0.308 ± 0.012 fold-change vs cycle 0,0.446 ± 0.0568 fold-change vs cycle 0
GCGGTA,0.271 ± 0.0135 fold-change vs cycle 0,0.391 ± 0.0556 fold-change vs cycle 0
CGCCGA,0.0711 ± 0.00229 fold-change vs cycle 0,0.179 ± 0.0757 fold-change vs cycle 0
CCCCGA,0.246 ± 0.0185 fold-change vs cycle 0,0.358 ± 0.0831 fold-change vs cycle 0
AGCCAC,0.315 ± 0.0294 fold-change vs cycle 0,0.473 ± 0.0855 fold-change vs cycle 0
CGTTGC,0.331 ± 0.00332 fold-change vs cycle 0,0.435 ± 0.0499 fold-change vs cycle 0
GAGCGA,0.326 ± 0.0151 fold-change vs cycle 0,0.483 ± 0.0727 fold-change vs cycle 0
GCTGCA,0.256 ± 0.0235 fold-change vs cycle 0,0.379 ± 0.0774 fold-change vs cycle 0
CGCTGA,0.291 ± 0.0233 fold-change vs cycle 0,0.403 ± 0.0818 fold-change vs cycle 0
CACGCA,0.282 ± 0.00613 fold-change vs cycle 0,0.422 ± 0.056 fold-change vs cycle 0
CGATCG,0.329 ± 0.0324 fold-change vs cycle 0,0.53 ± 0.115 fold-change vs cycle 0
AGGCTG,0.37 ± 0.0148 fold-change vs cycle 0,0.493 ± 0.0564 fold-change vs cycle 0
GGCTGA,0.349 ± 0.0304 fold-change vs cycle 0,0.483 ± 0.072 fold-change vs cycle 0
ACGTCG,0.298 ± 0.0109 fold-change vs cycle 0,0.438 ± 0.0515 fold-change vs cycle 0
AAGGCG,0.265 ± 0.014 fold-change vs cycle 0,0.425 ± 0.0847 fold-change vs cycle 0
AGGCGG,0.136 ± 0.00959 fold-change vs cycle 0,0.264 ± 0.0731 fold-change vs cycle 0
ACGCCA,0.244 ± 0.0178 fold-change vs cycle 0,0.368 ± 0.0567 fold-change vs cycle 0
CGACCA,0.322 ± 0.0112 fold-change vs cycle 0,0.456 ± 0.0665 fold-change vs cycle 0
CCGGTC,0.202 ± 0.0231 fold-change vs cycle 0,0.315 ± 0.0731 fold-change vs cycle 0

Sequence,binding signal [1],binding signal [2]
CCGCCC,0.0662 ± 0.0114 fold-change vs cycle 0,0.164 ± 0.0742 fold-change vs cycle 0
CCTGCG,0.145 ± 0.0224 fold-change vs cycle 0,0.246 ± 0.0829 fold-change vs cycle 0
GCGGAA,0.245 ± 0.0256 fold-change vs cycle 0,0.373 ± 0.0585 fold-change vs cycle 0
CGTGCA,0.286 ± 0.00377 fold-change vs cycle 0,0.417 ± 0.0517 fold-change vs cycle 0
AGGGGC,0.195 ± 0.00634 fold-change vs cycle 0,0.332 ± 0.0629 fold-change vs cycle 0
GTGCGA,0.265 ± 0.00784 fold-change vs cycle 0,0.4 ± 0.0639 fold-change vs cycle 0
CTTGGC,0.308 ± 0.0227 fold-change vs cycle 0,0.45 ± 0.0809 fold-change vs cycle 0
CGCCAC,0.103 ± 0.0044 fold-change vs cycle 0,0.216 ± 0.0502 fold-change vs cycle 0
AGCGCG,0.0579 ± 0.00565 fold-change vs cycle 0,0.159 ± 0.0595 fold-change vs cycle 0
GAACTA,1.48 ± 0.0646 fold-change vs cycle 0,1.37 ± 0.112 fold-change vs cycle 0
GGCCCC,0.0767 ± 0.0129 fold-change vs cycle 0,0.183 ± 0.0665 fold-change vs cycle 0
ACAGCG,0.265 ± 0.00461 fold-change vs cycle 0,0.381 ± 0.0624 fold-change vs cycle 0
GACAGC,0.361 ± 0.0178 fold-change vs cycle 0,0.491 ± 0.0963 fold-change vs cycle 0
GCACGC,0.0991 ± 0.0124 fold-change vs cycle 0,0.21 ± 0.063 fold-change vs cycle 0
AGCGGA,0.313 ± 0.018 fold-change vs cycle 0,0.432 ± 0.054 fold-change vs cycle 0
CCGTCG,0.147 ± 0.00952 fold-change vs cycle 0,0.245 ± 0.0616 fold-change vs cycle 0
GCAGAC,0.369 ± 0.0281 fold-change vs cycle 0,0.48 ± 0.0825 fold-change vs cycle 0
CTGGCA,0.281 ± 0.0156 fold-change vs cycle 0,0.413 ± 0.0619 fold-change vs cycle 0
CGCGAC,0.088 ± 0.0103 fold-change vs cycle 0,0.202 ± 0.0599 fold-change vs cycle 0
GCCCGA,0.125 ± 0.0121 fold-change vs cycle 0,0.243 ± 0.0758 fold-change vs cycle 0
